Bioassay records deposited in PubChem by National Center for Advancing Translational Sciences (NCATS).
This is a sample that favours compounds with a hit; in the whole collection about 12% have one here.
Shiga toxin inh: A qHTS for Small Molecule Inhibitors of Shiga Toxin. 290,000 tested, 9.2% active. inhibition, % at 38.7 µM. Vero cells, Shiga toxin protein synthesis inhibition reporter; in the data active = inhibition mostly above about 28%, no sharp cut-off; inactive = mostly below about 43%
CHX counter: Cycloheximide Counterscreen for Small Molecule Inhibitors of Shiga Toxin. cell reporter, cycloheximide protein synthesis inhibition counterscreen. 300,000 tested, 12% active. max response, %; in the data active = max response mostly above about 13%, no sharp cut-off; inactive = mostly below about 14%; note: read at 38.3 µM for the half of the compounds with a filed dose
Marburg entry inh: qHTS for inhibitors of binding or entry into cells for Marburg Virus | Potency, µM (top dose mostly 37.8 µM), actives largely listed as inhibitors | AID 540276, 2011 | Marburg virus pseudotyped entry inhibition, cell reporter | 300,000 tested, 1.8% active; calls by dose curve; tested in HEK293 cells
LASV entry inh: qHTS for Inhibitors of binding or entry into cells for Lassa Virus. Lassa virus pseudotype entry inhibition, cell reporter. 300,000 tested, 1.2% active. Potency, µM (doses to about 37.9 µM), hits mostly inhibitors; calls by dose curve; tested in HEK293 cells; note: nearly all actives have a fitted effect of over 50% in size
G2M arrest HeLa: Cell cycle validation with wells to cells screening paradigm. shares compounds with Marburg entry inh. HeLa cell cycle G2/M arrest, Hoechst DNA content imaging. Potency, µM, actives largely listed as inhibitors. 25 tested, 60% active
WI-38 tox: High Content Assay for Compounds that inhibit the Assembly of the Perinucleolar Compartment: WI-38 Cytotoxicity; shares compounds with Marburg entry inh; WI-38 normal lung fibroblasts, ATPLite luminescence ATP viability, 24 h; Potency, µM (highest dose often 46.1 µM), usual class: inhibitors; 120 tested, under 10 active
PNC assembly inh: High Content Assay for Compounds that inhibit the Assembly of the Perinucleolar Compartment: Confirmation of PNC Inhibition; shares compounds with Marburg entry inh; PC3M PTB-GFP, PNC prevalence imaging, 16 h; Potency, µM (doses to about 46.1 µM), usual class: inhibitors; 120 tested, 50% active
PC3M caspase: High Content Assay for Compounds that inhibit the Assembly of the Perinucleolar Compartment: PC3M Caspase 3/7 Activation | shares compounds with Marburg entry inh | activity change, positive = activation, % at 46.1 µM | PC3M-GFP caspase 3/7 activation, luminescence, 24 h | 120 tested, under 10 active
Large screens that a line does not name were inactive (follow-up assays come after a bar, where shown); ! = not confirmed by another sample. Unless noted, calls come from the whole dose curve; as a rule, active = well fitted curve in the direction sought with a large enough effect; inconclusive = small, poorly fitted or top-dose-only effect, or another doubt; inactive = no such curve, though single readings can be large; an effect the other way counts as inactive or inconclusive.

CCOC(=O)Cn1c(-c2nonc2NC(=O)c2ccccc2F)nc2ccccc21	Marburg entry inh 0.282µM, LASV entry inh 0.282µM | WI-38 tox inconclusive | PNC assembly inh 4.47µM | PC3M caspase inactive
Cc1cc(SCC(=O)O)nc2ccccc12	Marburg entry inh inconclusive
CC(NC(=O)Cn1c(-c2cccs2)cc2cc(F)ccc21)c1ccccc1 (stereo not drawn)	none (no result: Shiga toxin inh, CHX counter, Marburg entry inh)
Cc1cc(SCC(=O)c2cc(C)n(C)c2C)nc2ccccc12	Marburg entry inh inconclusive, LASV entry inh inconclusive | WI-38 tox inactive | PNC assembly inh inconclusive | PC3M caspase inactive
C=CCN=c1scc(-c2ccc3c(c2)NC(=O)CO3)n1/N=C(\C)c1ccccn1	Marburg entry inh inconclusive, LASV entry inh inconclusive
NSc1nc(N)c2nc(-c3ccccc3)c(-c3ccccc3)nc2n1	none
O=C(Cc1coc2ccc3ccccc3c12)Nc1nnc(C2CC2)s1	Marburg entry inh inconclusive, LASV entry inh 2.51µM | WI-38 tox inactive | PNC assembly inh 7.94µM | PC3M caspase inactive
O=C1C(Nc2ccccc2)=C/C(=N/S(=O)(=O)c2cccs2)c2ccccc21	Marburg entry inh 4.11µM, LASV entry inh inconclusive | WI-38 tox 28.2µM | PNC assembly inh inconclusive | PC3M caspase inconclusive
CCOc1c(Br)cc(C2C=C(C(=O)O)Nc3ncnn32)cc1OC (stereo not drawn)	Marburg entry inh inconclusive (no result: Shiga toxin inh, CHX counter)
CCC(=O)Nc1nonc1-c1nc2ccccc2n1Cc1ccccc1	none
O=C(NCc1ccco1)C1CCCCC1	none
Nc1nc(N)c2nc(-c3ccccc3)c(N)nc2n1	Marburg entry inh 2.82µM!, LASV entry inh inconclusive | G2M arrest HeLa 10
CC(C)c1ccc(S(=O)(=O)/N=C2/C=C(Sc3ncn[nH]3)C(=O)c3ccccc32)cc1	Shiga toxin inh 77.7, CHX counter 35.8, Marburg entry inh inconclusive, LASV entry inh inconclusive | WI-38 tox inactive | PNC assembly inh inconclusive | PC3M caspase inactive
NC(=O)Cn1c(S(=O)(=O)Cc2ccccc2)nc2ccccc21	none (no result: Shiga toxin inh, CHX counter)
CCOc1ccc(CN(C)CC(=O)Nc2cc(OC)c([N+](=O)[O-])cc2C)cc1	none | WI-38 tox inactive | PNC assembly inh inactive | PC3M caspase inactive
COC(=O)c1c(-c2ccccc2)csc1NC(=O)c1c(-c2ccccc2)noc1C	Marburg entry inh 1µM, LASV entry inh 0.891µM | WI-38 tox inactive | PNC assembly inh 3.98µM | PC3M caspase inactive
O=C(NC(Cc1c[nH]c2ccccc12)C(=O)Nc1ccc(OC(F)(F)F)cc1)c1cccs1 (stereo not drawn)	Marburg entry inh 2.59µM, LASV entry inh 2.06µM | WI-38 tox inactive | PNC assembly inh 7.08µM | PC3M caspase inactive
O=c1[nH]cnc2c1C(c1ccccc1[N+](=O)[O-])c1c(nc[nH]c1=O)O2	none | WI-38 tox inconclusive | PNC assembly inh inactive | PC3M caspase inactive
CC(=O)Nc1cccc(Oc2ncnc3scc(-c4ccc(C)cc4)c23)c1	LASV entry inh inconclusive | WI-38 tox inactive | PNC assembly inh inactive | PC3M caspase inactive
CC(C)NC(=O)CC(=O)Nc1ccc2nc3n(c(=O)c2c1)CCCCC3	Marburg entry inh inconclusive (no result: Shiga toxin inh, CHX counter)
Cc1ccc(S(=O)(=O)N(C)c2ccc(OCC(=O)Nc3nc4ccccc4s3)cc2)cc1	Marburg entry inh 14.6µM, LASV entry inh inconclusive | WI-38 tox inactive | PNC assembly inh inconclusive | PC3M caspase inactive
O=C(COC(=O)Cc1ccc(Br)cc1)NCC1CCCCC1	none
COc1ccc(C(=O)Nc2nc3c(s2)CCCC3)cc1S(=O)(=O)N1CCCc2ccccc21	Marburg entry inh inconclusive, LASV entry inh inconclusive | WI-38 tox inactive | PNC assembly inh 5.01µM | PC3M caspase inactive
O=C(N/N=C/c1c(O)ccc2ccccc12)c1cccc(C(F)(F)F)c1	Marburg entry inh 2.59µM, LASV entry inh inconclusive | WI-38 tox inactive | PNC assembly inh inconclusive | PC3M caspase inactive
Cc1ccccc1CN1C(=O)c2ccccc2Sc2ccc(C(=O)NC(C)c3ccccc3)cc21 (stereo not drawn)	none (no result: Shiga toxin inh, CHX counter, Marburg entry inh)
O=C(COC(=O)Cc1ccsc1)NCC1CCCCC1	none | WI-38 tox inactive | PNC assembly inh inactive | PC3M caspase inactive
Cc1cccc(NC(=O)COc2ccc(-c3nn(C)c(=O)c4ccccc34)cc2)c1	Marburg entry inh inconclusive, LASV entry inh inconclusive
COc1cc([C@@H]2c3cc4c(cc3[C@H](O)C3COC(=O)[C@@H]32)OCO4)cc(OC)c1OC (stereo partly drawn)	Marburg entry inh inconclusive, LASV entry inh inconclusive (no result: Shiga toxin inh, CHX counter) | G2M arrest HeLa 0.0224
C=CCN=c1scc(-c2ccccc2)n1/N=C/c1ccccn1	Shiga toxin inh active, CHX counter 19.6, Marburg entry inh 2.82µM, LASV entry inh inconclusive | WI-38 tox inconclusive | PNC assembly inh 2µM | PC3M caspase inactive
COc1ccc(C2c3c(nc[nH]c3=O)Oc3nc[nH]c(=O)c32)cc1	none (no result: Marburg entry inh, LASV entry inh)
CCCCNC(=O)c1c(N)n(/N=C/c2ccccn2)c2nc3ccccc3nc12	none (no result: Marburg entry inh, LASV entry inh)
O=C(NCc1ccco1)C1CCN(Cc2ccc(F)cc2)CC1	none | WI-38 tox inactive | PNC assembly inh inactive | PC3M caspase inactive
Cc1ccc(NC2=C/C(=N/S(=O)(=O)c3cccs3)c3ccccc3C2=O)cc1	Shiga toxin inh 145.0, CHX counter 47.5, Marburg entry inh 4.61µM, LASV entry inh 4.11µM | WI-38 tox 31.6µM | PNC assembly inh 25.1µM | PC3M caspase inconclusive
COc1ccc(NC(=O)COc2ccc(N(C)S(=O)(=O)c3ccc(C)cc3)cc2)cc1	none
CCN=c1scc(-c2ccccc2)n1/N=C/c1ccccn1	Shiga toxin inh 78.0, CHX counter 41.2, Marburg entry inh inconclusive, LASV entry inh 1.46µM | WI-38 tox 15.8µM | PNC assembly inh 3.98µM | PC3M caspase inactive
CCc1nn2c(=O)cc(COC(=O)c3cccc(NC(=O)CCc4ccccc4)c3)nc2s1	none (no result: Shiga toxin inh, CHX counter, Marburg entry inh)
CCOC(=O)C(=CN(CCc1ccccc1)CC(=O)OC)C(=O)OCC	none
CC1(C(=O)N2CCN(C(=O)c3ccco3)CC2)CC1(Br)Br (stereo not drawn)	none (no result: Marburg entry inh, LASV entry inh)
COc1ccc(C(C)=O)cc1COC(=O)c1cc(=O)c2ccccc2o1	none
COC(=O)c1ccc(C)c(NC(=O)c2c(-c3ccccc3)noc2C)c1	none
C=CCNC(=S)N/N=C(\C)c1ccccn1	Marburg entry inh 0.259µM, LASV entry inh 0.206µM | WI-38 tox inactive | PNC assembly inh 5.01µM | PC3M caspase inactive
CC12CCC(C(=O)NC(c3ccccc3)c3ccccc3)(OC1=O)C2(C)C (stereo not drawn)	LASV entry inh inconclusive | WI-38 tox inactive | PNC assembly inh inactive | PC3M caspase inactive
